A selection: hits, their analogues and other compounds. The true share with any hit is near 3.1%.
BoNT A protease = BoNT/A light chain protease inhibitors, primary screen, biochemical, flow cytometry, MLPCN library; multiplex microsphere protease substrate cleavage; inhibition, % at 10 µM; 360,000 tested, 0.17% active; AID 588499, 2011
Autofluor counter = flagged as autofluorescent in microsphere protease counterscreen | compound autofluorescence counterscreen, microsphere flow cytometry; hits give high values | fluorescence intensity (no concentration beside the values) | 360,000 tested, 3.1% active; in the data active means fluorescence intensity above about 16000; inconclusive means no clear call, values can overlap the other calls
BoNT F protease = BoNT/F light chain protease inhibitors, primary screen, biochemical, flow cytometry, MLPCN library; Botulinum neurotoxin type F light chain protease (Clostridium botulinum); Multiplex microsphere protease cleavage assay; inhibition, % at 10 µM; 360,000 tested, 0.22% active; AID 588497, 2011; in the data active means inhibition above about 35%, passing the limit was not always enough; inconclusive means no clear call, values can overlap the other calls
SSB-PriA inh = inhibitors of Klebsiella pneumoniae PriA binding to SSB C-terminal tail, primary screen, biochemical, AlphaScreen; AlphaScreen SSBct-PriA binding, biotinylated peptide; inhibition, % at 33 µM; 430,000 tested, 0.6% active; in the data active means inhibition mostly above about 37%, no sharp cut-off; inactive means mostly below about 20%
Anthrax LF inh2 = Bacillus anthracis LF protease inhibitors, primary screen, biochemical, multiplex microsphere, MLPCN library; Lethal factor (Bacillus anthracis), P15917; multiplex microsphere protease cleavage assay; inhibition, % at 10 µM; 360,000 tested, 0.12% active
Target sequence (P15917 whole entry, looked up): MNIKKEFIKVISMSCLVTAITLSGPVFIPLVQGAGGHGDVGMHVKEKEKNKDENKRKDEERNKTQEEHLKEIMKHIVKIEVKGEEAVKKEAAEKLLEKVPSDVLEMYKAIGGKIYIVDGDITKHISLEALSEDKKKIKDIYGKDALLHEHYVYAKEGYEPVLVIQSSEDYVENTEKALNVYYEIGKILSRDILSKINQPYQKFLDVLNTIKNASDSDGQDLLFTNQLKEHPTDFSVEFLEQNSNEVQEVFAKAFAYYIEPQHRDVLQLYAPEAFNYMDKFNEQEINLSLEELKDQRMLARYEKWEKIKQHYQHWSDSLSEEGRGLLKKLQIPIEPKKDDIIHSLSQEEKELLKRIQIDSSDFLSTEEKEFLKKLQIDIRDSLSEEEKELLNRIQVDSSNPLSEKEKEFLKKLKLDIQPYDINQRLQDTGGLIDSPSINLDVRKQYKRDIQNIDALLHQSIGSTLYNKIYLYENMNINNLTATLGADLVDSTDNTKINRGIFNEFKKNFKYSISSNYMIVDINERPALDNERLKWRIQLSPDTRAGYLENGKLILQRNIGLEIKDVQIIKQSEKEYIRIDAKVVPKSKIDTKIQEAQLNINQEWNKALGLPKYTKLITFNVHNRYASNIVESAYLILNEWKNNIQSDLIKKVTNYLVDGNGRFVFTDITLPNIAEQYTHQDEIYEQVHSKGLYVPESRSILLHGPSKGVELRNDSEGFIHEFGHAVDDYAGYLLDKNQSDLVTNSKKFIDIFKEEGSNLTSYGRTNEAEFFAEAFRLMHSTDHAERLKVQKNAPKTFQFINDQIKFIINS
Of the large screens only hits and unclear results are named; the others gave an inactive call. Unless noted, no stated cut-off is given here; in the data, active means inhibition above about 30%; inconclusive means no clear call, values can overlap the other calls; inactive means below that.

Nn1c(SCC(=O)Nc2cccc(F)c2)nnc1C1CCCCC1	Autofluor counter 22029
CCC1CCCCN1C(=O)N[C@@H](Cc1ccccc1)C(=O)O (stereo not given in full)	Autofluor counter 23663
CC1CCc2cc(F)ccc2N1C(=O)CCN1C(=O)c2ccccc2S1(=O)=O (stereo not given)	none (no result: BoNT A protease, Autofluor counter, BoNT F protease, Anthrax LF inh2)
Cc1ccc(-c2cnc(N)n2C)cc1C	Autofluor counter 23519
COc1ccc(C2C3=C(CC(C)(C)CC3=O)Nc3c2c(=O)[nH]c(=O)n3Cc2ccccc2)cc1OC (stereo not given)	Autofluor counter 23655
Cc1ccc(C(=O)OCC(=O)Nc2ncc(C(F)(F)F)cc2Cl)cc1NC(=O)c1ccco1	Autofluor counter 20917
COC(=O)C1=C(C)C(c2cccs2)NC(=O)N1C (stereo not given)	BoNT A protease inconclusive, Autofluor counter 16502
COc1ccc(C(=O)Nc2nc(CC(=O)Nc3ccc(F)c(Cl)c3)cs2)cc1	none (no result: BoNT A protease, Autofluor counter, BoNT F protease, Anthrax LF inh2)
Oc1ccc(Cl)cc1C1=NCCNC(C(F)(F)C(F)F)=C1	Autofluor counter 22480
COc1ccc(Br)c(C(=O)NC2CCN(c3nccs3)C2)c1 (stereo not given)	none (no result: BoNT A protease, Autofluor counter, BoNT F protease, Anthrax LF inh2)
CCOC(=O)c1sc2nc(NC(=O)c3ccc(S(=O)(=O)N4CCCC[C@@H]4C)cc3)sc2c1C	none (no result: BoNT A protease, Autofluor counter, BoNT F protease, Anthrax LF inh2)
Cc1ccc(NC2=NC(c3ccccc3)n3c(nc(C)cc3=O)N2)c(C)c1 (stereo not given)	Autofluor counter 22223
O=C(c1ccc(Cl)c(Cl)c1)c1cnc(Nc2ccccc2)s1	Autofluor counter 16510
COC1CCN(C(=O)c2ccc(F)cc2Cl)CC1	none (no result: BoNT A protease, Autofluor counter, BoNT F protease, Anthrax LF inh2)
Cc1cccc(N=C2NN=C(c3ccccc3F)CS2)c1C	SSB-PriA inh 44
Cc1ccc(S(=O)(=O)c2c(N)n(NC(=O)C3CC3)c3nc4ccccc4nc23)cc1	Autofluor counter 16643
Cc1cccc(NC(=O)Cc2csc(Nc3ccc(F)cc3)n2)c1C	none (no result: BoNT A protease, Autofluor counter, BoNT F protease, Anthrax LF inh2)
O=C(CSc1ccc(-c2ccc(-n3ccnc3)cc2)nn1)Nc1ccccc1C(F)(F)F	none (no result: BoNT A protease, Autofluor counter, BoNT F protease, Anthrax LF inh2)
COC(=O)c1cc(OCC(=O)Nc2cccc(SC)c2)c2cc(OC)ccc2n1	none (no result: BoNT A protease, Autofluor counter, BoNT F protease, Anthrax LF inh2)
CCCc1[nH]n(-c2nc3ccccc3s2)c(=O)c1C=NCC1CCCO1 (stereo not given)	Autofluor counter 19952
COCCCNC(=O)CCn1cnc2c([nH]c3ccc(C)cc32)c1=O	none (no result: BoNT A protease, Autofluor counter, BoNT F protease, Anthrax LF inh2)
Cc1cc(C(=O)NCc2cc(-c3ccc4c(c3)OCO4)on2)c(C)o1	none (no result: BoNT A protease, Autofluor counter, BoNT F protease, Anthrax LF inh2)
O=C(Nc1ccc(Cl)cc1Cl)c1n[nH]c(Cn2cncn2)n1	BoNT A protease inconclusive, Autofluor counter 20568
O=C(NCCOc1cccc2cccnc12)c1ccc[nH]c1=O	none (no result: BoNT A protease, Autofluor counter, BoNT F protease, Anthrax LF inh2)
CS(=O)(=O)Nc1ccc(Cc2ccc(NS(C)(=O)=O)cc2)cc1	Autofluor counter 20871
COc1ccccc1N=Nc1ccc(N)c(C)c1	SSB-PriA inh 73
Cc1c(C(=O)N2CCN(S(=O)(=O)c3ccccc3)CC2)oc2ccccc12	none
CSc1nnc(SCC(=O)NC(=O)c2ccccc2)s1	none
Cc1nnsc1C(=O)Nc1ccccc1Cl	Autofluor counter 21871
O=C(NC1CCCCC1)[C@H]1CCCN(c2ccc(-n3cccn3)nn2)C1	none (no result: BoNT A protease, Autofluor counter, BoNT F protease, Anthrax LF inh2)
CC(C(=O)Nc1ccc(Cl)cc1)c1ncc(C(F)(F)F)cc1Cl (stereo not given)	Autofluor counter 20389
CCC(C)[C@H](NC(=O)NCc1ccco1)C(=O)OC (stereo not given in full)	BoNT F protease inconclusive
O=C(CCc1csc(NS(=O)(=O)c2ccccc2)n1)Nc1ccc2c(c1)OCO2	none (no result: BoNT A protease, Autofluor counter, BoNT F protease, Anthrax LF inh2)
COc1cc(SC)ccc1C(=O)NCc1ccc(C)cc1	Autofluor counter 19956
Cc1ccc(S(=O)(=O)Nc2ccc3c(c2)C(=O)NCCO3)cc1Cl	none (no result: BoNT A protease, Autofluor counter, BoNT F protease, Anthrax LF inh2)
CCc1cc2c(=O)c(-c3nc4ccccc4n3C)c(C)oc2c(CN2CCN(CCO)CC2)c1O	none
COc1cc(C(=O)Nc2ccc(Br)cc2C(=O)c2cc(OC)c(OC)c(OC)c2)cc(OC)c1OC	Autofluor counter 24193
Cc1nc2ccc(Br)cc2c(-c2ccccc2)c1C1=NN(C(=O)C(C)C)C(c2ccccc2F)C1 (stereo not given)	none (no result: BoNT A protease, Autofluor counter, BoNT F protease, Anthrax LF inh2)
O=C(Nc1nc2c(s1)CCCC2=O)c1cnccn1	Autofluor counter 23908
CC1=C(C(=O)Nc2ccccc2C)C(c2ccc(C)o2)n2c(sc(=Cc3ccccc3)c2=O)=N1 (stereo not given)	none (no result: BoNT A protease, Autofluor counter, BoNT F protease, Anthrax LF inh2)
COC(=O)c1ccccc1NS(C)(=O)=O	none
COc1ccc(C2C(C(=O)c3sc(C)nc3C)=C(O)C(=O)N2CCCn2ccnc2)cc1OC (stereo not given)	Autofluor counter 20435
COc1cc(OC)c(-n2nnc(-c3nc(-c4ccc5c(c4)OCO5)no3)c2C)cc1Cl	none (no result: BoNT A protease, Autofluor counter, BoNT F protease, Anthrax LF inh2)
COc1ccc(C(CNC(=O)c2ccc(S(=O)(=O)Nc3ccccc3OC)cc2)N2CCCC2)cc1 (stereo not given)	Autofluor counter 19637
Cc1[nH]c2ccccc2c1C=NNC(=O)c1cccc(S(=O)(=O)Nc2ccccc2Cl)c1	none (no result: BoNT A protease, Autofluor counter, BoNT F protease, Anthrax LF inh2)
CCc1cc(=O)[nH]c(-n2nc(C)cc2NC(=O)COC)n1	SSB-PriA inh 39.0 (no result: BoNT A protease, Autofluor counter, BoNT F protease, Anthrax LF inh2)
COc1ccc2c(Cl)c(C(=O)N/N=C/c3c(C)[nH]c4ccccc34)sc2c1	BoNT A protease 35.9, Autofluor counter 20361 (no result: SSB-PriA inh)
COc1ccc(S(=O)(=O)Nc2c(C(=O)O)[nH]c3ccccc23)c(OC)c1	none
Cc1ccc(NC2=NC(c3ccc(F)cc3)n3c(nc(C)cc3=O)N2)cc1 (stereo not given)	BoNT F protease inconclusive
O=C(O)c1ccccc1Nc1ccccc1C(=O)O	BoNT A protease inconclusive, Autofluor counter 17128
CC(=O)Cn1c2ccccc2n2nc(CCC(=O)O)c(=O)nc12	none
O=C(Nc1nnc(-c2ccno2)o1)c1cc2ccccc2oc1=O	none (no result: BoNT A protease, Autofluor counter, BoNT F protease, Anthrax LF inh2)
O=[N+]([O-])c1cc(C(F)(F)F)ccc1NC1CCN(Cc2ccccc2)C1 (stereo not given)	SSB-PriA inh 42.9
O=C(Cn1nc(C2CC2)c2cnn(-c3cccc(Cl)c3)c2c1=O)c1ccccc1	none (no result: BoNT A protease, Autofluor counter, BoNT F protease, Anthrax LF inh2)
N#CC1=C(N)Oc2c(ccc3cccnc23)C1c1cccnc1 (stereo not given)	SSB-PriA inh 88
CCN(CC)CCN(C(=O)c1ccc(C(=O)c2ccccc2)cc1)c1nc2c(Cl)cccc2s1	none (no result: BoNT A protease, Autofluor counter, BoNT F protease, Anthrax LF inh2)
COc1ccccc1CNC(=O)c1cccs1	Autofluor counter 23731
COc1ccc(-c2cc(=O)n(CC(=O)Nc3ccccc3SC)cn2)cc1	none (no result: BoNT A protease, Autofluor counter, BoNT F protease, Anthrax LF inh2)
CN(C)CCN(C(=O)c1ccc2ccccc2c1)c1nc2cc3c(cc2s1)OCO3	none (no result: SSB-PriA inh)
O=C(Cn1nc(C(F)(F)F)c2c1CCCC2)NC1CCCC1	Autofluor counter 23402
Cc1cc(C(=O)NCc2cncc(-c3cccs3)c2)c(C)o1	none (no result: BoNT A protease, Autofluor counter, BoNT F protease, Anthrax LF inh2)
CCOC(=O)C1=C(N)OC2=C(C(=O)CC(C)(C)C2)C1c1ccccc1OCC#N (stereo not given)	Autofluor counter 20405
Cc1cc(C)c2nc(N(Cc3cccnc3)C(=O)Cc3ccc(C(C)C)cc3)sc2c1	none (no result: BoNT A protease, Autofluor counter, BoNT F protease, Anthrax LF inh2)
NS(=O)(=O)c1ccc(O)c(N2C(=O)c3cccc4c(C(=O)c5ccccc5)ccc(c34)C2=O)c1	SSB-PriA inh 46 (no result: BoNT A protease, Autofluor counter, BoNT F protease, Anthrax LF inh2)
CSc1ncccc1C(=O)N1CC(Oc2cc(C)n(C)c(=O)c2)C1	none (no result: BoNT A protease, Autofluor counter, BoNT F protease, Anthrax LF inh2)
O=C(O)C1CC=CCC1C(=O)NCc1ccc2c(c1)OCO2 (stereo not given)	Autofluor counter 23458
